From the supplement of paper PMC11417369
Over roughly 25,000 sequences, “ln(normalized median fluorescence intensity)” has its median near 9.3; the highest 2% begin near 10. For the sample, the highest values were picked, then their nearest neighbours and some sequences at random.

system: PF3D7_0420300 AP2 domain 1 (GST-tagged); experiment: gcPBM binding intensity (ln(normalized median fluorescence intensity)); higher = stronger DNA binding
Outline: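 The binding buffer was 1× PBS containing 1% milk, 0.2 mg/ml BSA, 0.5% salmon testes DNA and 0.03% Triton X-100. In it, GST-tagged P. falciparum DNA-binding domains expressed in E. coli were applied for 1 h to an Agilent 4 × 180k array of primer-extended double-stranded 36-bp intergenic genomic probes plus negative controls. Binding intensity, read with Alexa488 anti-GST antibody and a 488 nm scan, is the highest Masliner-normalised natural-log median intensity across replicate spots of either probe orientation.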

| Sequence | gcPBM binding intensity (ln) |
| --- | --- |
| ATATAACAGAAACACACACACATATATATATATTAT [CACACA_site4140] | 10.2 |
| TTTTTCTGTTCTTTTTGTACTTAAATATATTTATTT [XGTACX_site5658] | 9.57 |
| TTTGATAAATGATACACACACAATATTTATAAAATA [CACACA_site7040] | 9.72 |
| TTGTGTTTTATTATTTTATTATTACTATTATAATGT [GTGCAC_negctrl_site484] | 9.62 |
| TCTCATAGTAAACACACACACACACCCACATATATA [CACACA_site5034] | 10.3 |
| TTTATATTATTTTAAACATGCACAAGTATAATTTAT [TGCATGCA_site233] | 8.97 |
| ATCAAGCACGAACACACACACACACGCACGCCCACA [CACACA_site6308] | 10.2 |
| ATATATGCATATATATGTACATATATATATATATAT [XGTACX_site7403] | 9.22 |
| AAAAAAAAAAAAAACACACACACACCCACATATACA [CACACA_site2663] | 10.1 |
| CAAACAAACAGACACACACACACACCCAAAAATGAT [CACACA_site2430] | 10.4 |
| AACAAACACGGACACACACACACACTAGAATGATTA [CACACA_site5364] | 10.2 |
| TAAAAAAAATAGCATACACACATATATACCTATATA [CACACA_site4535] | 9.72 |
| AAAAGATAATTATGCACACACACACCCAGACACAAC [CACACA_site5428] | 10.1 |
| CGCTTTATTTATATATGTACATATATATATATATAC [XGTACX_site5012] | 9.33 |
| TTAACAAATGGACACACACACACACCCAAAAAAAAA [CACACA_site4443] | 9.91 |
| AACTATAAAAATTTTACACACTGTTTTTAAATAATG [CACACA_site5928] | 9.4 |
| TGATATCTTAAGAAATGTACAAAGATATAACCATTT [XGTACX_site1913] | 9.11 |
| AACATTTTAAATTATACACACATTTTGAATATATAT [CACACA_site3470] | 9.54 |
| TTGATTTCATTTTAAGTGCATAACTAATATTATATA [GTGCAC_site9713] | 9.14 |
| AAAAAAAAAAAAAACACACACACACCCATACACATA [CACACA_site2860] | 10.1 |
| TATATATTAAACTTTGCACACATAATTTAACTACAA [CACACA_site3440] | 9.4 |
| CATACATACATACATACACACATACCTATATTTATA [CACACA_site6769] | 9.79 |
| TCGGGAGGGGGGAAGCGTACATATATAAAATTATTA [XGTACX_site4683] | 10.2 |

| Sequence | gcPBM binding intensity (ln) |
| --- | --- |
| ATATGTTTATTAAATGCATGTCAAGACTTAAGATAT [TGCATGCA_site329] | 9.24 |
| CATATAAAAATGTGCACACACACACCGATATATATT [CACACA_site4940] | 10.1 |
| AAATAAAAAACAGTGGCACACATTATGTATCCACCT [CACACA_site3756] | 9.32 |
| AGGCTCATTTTTTTTAGTACATCAAAAAAAAAAAAA [TGCATGCA_negctrl_site591] | 8.7 |
| GATAAATTAAAACACACACACATATATATATATATA [CACACA_site3962] | 9.67 |
| ATAATGTGTTAGGCGTGTACACAATTGTATGGTTTA [XGTACX_site2377] | 9.45 |
| ATTTTCTTTTCCATAGTGCAATATAATTATCCATCA [GTGCAC_site9547] | 9.29 |
| TAATTTTTTTTAAATACACACTGAAATGTGAATTTT [CACACA_site4476] | 8.96 |
| CAATCAAAGAAACACACACACACCTAAACATAAAAG [CACACA_site2756] | 10.2 |
| AATAAACATATATACACACACAAAAAAAAAAACATA [CACACA_site424] | 10.2 |
| CACTAAAAGAAACACACACACACACCCATATATATA [CACACA_site4151] | 10.2 |
| TCATAGTATAAACACACACACACACCCATATATATA [CACACA_site8512] | 10.3 |
| CATATACACCAACACACACACACACCCACAAAAAAA [CACACA_site496] | 10.2 |
| TAATTCTTGTAAAATGTGCGCAGTAGATATAGTTTT | 9.27 |
| TCAAATTTAATCATAACACACATTCACATATGAATT [CACACA_site3199] | 9.16 |
| TTACCAAAAACCTCAAGTACAAAAAATCCCTAATAT [XGTACX_site2313] | 9.37 |
| AATACACGCAGACACACACACACACGCACATATATA [CACACA_site6447] | 10.3 |
| CACACGCACAGACACACACACACACGGATATAAATA [CACACA_site6301] | 10.2 |
| AAATATAAAAAATATACACACATATATAATATATAT [CACACA_site2963] | 9.55 |
| TATTTATTAAAACACACACACACACCCACAAAATAA [CACACA_site241] | 10.1 |
| TAAACACCCATACATACACACATACATACACCCATA [CACACA_site5125] | 9.58 |
| ATTCATTCATATGTTACACACACACGCCCACATAAA [CACACA_site7513] | 10.3 |
| AACATTATAAGACACACACACACATATATATATATA [CACACA_site8259] | 10.1 |

| Sequence | gcPBM binding intensity (ln) |
| --- | --- |
| ACATATACATATATATGTACATAAATATATATATAT [XGTACX_site8630] | 9.17 |
| CATATACATAGACACACACACACATAAATAAATATA [CACACA_site6749] | 10.1 |
| TATATATATATATACACACACACCCTAAAAATATAT [CACACA_site1611] | 9.97 |
| GGCATACACGAACACACACACACACGCACATATATA [CACACA_site6426] | 10.3 |
| AATACACCCAGACACACACACAAAAAAAAAAAAAAA [CACACA_site513] | 9.51 |
| CGCAACACTATTTGGGTGCTCTTCAAAAAAAAAAAA [GTGCAC_site9598] | 8.56 |
| AAAGAAAATTAAAAAGAACACACAAATATATATATA [CACACA_site9196] | 9.67 |
| TATATATATAAATACACACACACACCGATATATATA [CACACA_site5408] | 10.1 |
| TTGTTTCTCTTTAAAAGTACAAAAATGGTTACATAT [XGTACX_site3109] | 8.95 |
| CCACTGTATGAATGCACACATTCATAGAATTGCTAT [CACACA_site2676] | 9.24 |
| TTGCATATTTCTAATTGTACATTATTTTATTTTATA [XGTACX_site8451] | 9.45 |
| AGATATTTATTGAGTGCATGTTATAAAGGGAAAAAA [TGCATGCA_site88] | 9.32 |
| ATAATATAACACAAATGTACAAAAAATAAATAAATA [XGTACX_site385] | 9.51 |
| AAGAAATATTTATACACACACACAAACATATAAATA [CACACA_site6981] | 10.2 |
| TAAATAAATAAAAAAACACACATATAAATATAAATA [CACACA_site7815] | 9.61 |
| TACATATATATAAATACACACACACCCACCTTATAA [CACACA_site9346] | 10.1 |
| TGATAATAAGCATACACACACACACCCAAAAAAAAA [CACACA_site721] | 10.2 |
| AGACAGCGCACAAACACACAAACACCCACCCACATA [CACACA_site451] | 10.2 |
| ACCGTGGGAAGACACACACACACACCCACATATATA [CACACA_site333] | 10.2 |
| GATATATATTAATATACACACACACCGATATATATA [CACACA_site8462] | 10 |
| AAGCATACATCAAGCACACACACACCCACACCCACA [CACACA_site372] | 10.1 |
| AAAAACGATTAATGTGTACACACATAGTTATAAACA [CACACA_site8659] | 9.74 |
| TATTTATTAAGACACACACACACACGCACAAAATAA [CACACA_site6254] | 10.2 |

| Sequence | gcPBM binding intensity (ln) |
| --- | --- |
| ATTATAAATATATTTTGTACTTAAAAGGAAAAAAAA [XGTACX_site55] | 9.02 |
| ATACAACAGATATATACACACATATAACAATAATAA [CACACA_site7560] | 9.93 |
| GCAACAAAAAATCAGACATGCATTTTAAAATGAATA [TGCATGCA_site846] | 9.14 |
| TAAAAAGGAAAACACACACACACATATATATATATA [CACACA_site3588] | 9.9 |
| AAAAAAATAATAAAAAGTACAAAATGTAGAAAATGT [XGTACX_site5018] | 9.91 |
| AATATATATATATATACACACACACCGATATATATA [CACACA_site8158] | 10.1 |
| TTTTTTTTTTATTTTGCACACTTCTAATTTAGTTCT [CACACA_site5828] | 9.45 |
| AGTGGACTTTTTTTTTTTTTTTTTTTTTTTTTATTA [CACACA_negctrl_site547] | 9.2 |
| AGTATATAAAATACTGTATCGATGGGGGAGGGCGCA [CACACA_negctrl_site1612] | 10 |
| ATTTATTTATCAAATATTATCTTAAAAAAAAAAGAA [CACACA_negctrl_site1345] | 8.79 |
| TATATAAATATTCGTAGTACAATACAATTATAAGTA [XGTACX_site3068] | 9.15 |
| TTTATACTTGTAAATGCACACATAAGATGCGACTAA [CACACA_site8662] | 9.18 |
| TATATACACGCACATACACACAAATAAAAAAACACC [CACACA_site7578] | 9.93 |
| GATATGAATATAGGTTGTACTATATATAAAGTATGT [XGTACX_site1877] | 9.35 |
| TTAAACTTGAAACACACACACACACCGATATAAAAA [CACACA_site4578] | 10.2 |
| AAAAAAAAAAGACACACACACATATAAATATAAATA [CACACA_site6899] | 10.2 |
| TAGATATATAGACACACACACATTAATACCTATATT [CACACA_site7605] | 10.1 |
| TATATACATAAAATTTGTACATATATATATATATAT [XGTACX_site3214] | 9.28 |
| AAAAAAAAAAAAAAAACACACATACACCCAGACACA [CACACA_site5807] | 9.6 |
| ACCAAAAAAAAAAAAAAAAAAATATACATATATATA [GTGCAC_negctrl_site582] | 9.05 |
| CATATACACGAACACACACACATATAAATAAATATA [CACACA_site6379] | 10.1 |
| AATATAAGGATATATACACACATAAATACATACATA [CACACA_site7859] | 9.89 |
| AAAACACGCGGACACACACACACACGCCCACATATA [CACACA_site7105] | 10.4 |
